# Source: PubChem BioAssay
# This is a sample that favours compounds with a hit; in the whole collection about 2.3% have one here.
# Coupling enz = qHTS Assay for Inhibitors of Fructose-1,6-bisphosphate Aldolase from Giardia Lamblia: Coupling assay counterscreen | coupling enzyme system counterscreen, AmpLite Red fluorescence | AID 2472, 2010 | hit rate 0.67% among 290,000 | activity change, negative = inhibition, % at 58.2 µM, hits read low; in the data active = activity change below about -30%
#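 Counterscreen lacking aldolase: glyceraldehyde-3-phosphate coupling-enzyme reagent preincubated 10 min at RT with compound (at 57.5 uM final), then substrate/coupling system with AmpLite Red added; fluorescence read at 525/598 nm after 20 min RT.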
# Tau fluor cs = Counterscreen qHTS for Inhibitors of Tau Fibril Formation, Fluorescence Polarization. tau K18 P301L Alexa594 fluorescence, heparin fibrillization. AID 1463, 2008. Potency, µM (highest dose often 57.7 µM), without a hit: at the top dose activity change, negative = decrease. hit rate 0.93% among 280,000; also: potency is read from the fitted curve at half-maximal effect; nearly all actives have a fitted effect of over 55% in size
#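 Human K18 P301L tau (15 uM unlabeled plus 0.24 uM Alexa 594-labeled, final) in 100 mM sodium acetate pH 7 was mixed with compound and 20 uM heparin and incubated 6 hr at 37 C.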
# USP1-UAF1 inh = Inhibitors of USP1/UAF1: Primary Screen | Potency, µM (doses to about 57.1 µM), without a hit: at the highest dose activity change, negative = inhibition, hits mostly inhibitors | Ubiquitin carboxyl-terminal hydrolase 1 (Homo sapiens), O94782 | hit rate 0.23% among 390,000 | recombinant USP1/UAF1, Ub-Rhodamine cleavage fluorescence; also: potency is read from the fitted curve at half-maximal effect; nearly all actives have a fitted effect of over 60% in size
#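 USP1/UAF1 complex at 1 nM was preincubated with compound for 15 min at room temperature, then Ub-Rho substrate (150nM final) was added. Fluorescence (480/540 nm) was read kinetically, 6 reads every 60 seconds.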
# Tau fibril ThT = qHTS for Inhibitors of Tau Fibril Formation, Thioflavin T Binding. hit rate 2.1% among 270,000. recombinant tau K18 P301L (four-repeat tau fragment), heparin-induced fibrillization, ThT fluorescence. Potency, µM (highest dose often 57.4 µM), inactives show at the highest dose activity, negative = inhibition, hits mostly inhibitors. Microtubule-associated protein tau (Homo sapiens), P10636. AID 1460, 2008; also: potency is read from the fitted curve at half-maximal effect; nearly all actives have a fitted effect of over 55% in size
# Target sequence (P10636 561-689 P618L limits assumed): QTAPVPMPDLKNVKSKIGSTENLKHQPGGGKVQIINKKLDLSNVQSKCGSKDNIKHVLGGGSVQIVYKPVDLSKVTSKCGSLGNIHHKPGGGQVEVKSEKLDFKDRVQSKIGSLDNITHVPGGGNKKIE
#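 Tau K18 P301L fragment (15 uM unlabeled plus 0.24 uM Alexa 594-labeled) in 100 mM sodium acetate pH 7 with compound, fibrillization induced by 20 uM heparin for 6 hr at 37 C. Thioflavin T (30 uM) added, fluorescence read after 1 hr (ex 450, em 510 nm).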
# Tau fibril FP = qHTS for Inhibitors of Tau Fibril Formation, Fluorescence Polarization | Microtubule-associated protein tau (Homo sapiens), P10636 | K18 P301L tau heparin fibrillization, Alexa594 FP, 6 h | Potency, µM (top dose mostly 57.7 µM), for inactives: top-dose activity, negative = inhibition, actives largely listed as inhibitors | hit rate 0.39% among 280,000; also: potency is read from the fitted curve at half-maximal effect; nearly all actives have a fitted effect of over 55% in size
#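 Quantitative HTS format: compounds meet 15 uM recombinant K18 P301L tau and Alexa 594-tau tracer in 100 mM sodium acetate pH 7; 20 uM heparin triggers fibrillization at 37 C over 6 hr; FP gives the signal.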
# * = called active by the depositor; ? = inconclusive; nt = no result shown; ! = not active in a repeat; [ ] = another dose, or the depositor's remark. Unless noted, calls follow the shape of the dose curve; as a rule, active = well fitted curve in the direction sought with a large enough effect; inconclusive = small, poorly fitted or top-dose-only effect, or another doubt; inactive = no such curve, though single readings can be large; an effect the other way counts as inactive or inconclusive. % is scaled to controls: 0 for no effect and ±100 for the full control effect.
SMILES,Coupling enz,Tau fluor cs,USP1-UAF1 inh,Tau fibril ThT,Tau fibril FP
CC1(C)CC(=O)C(=CN2CCOCC2)C(=O)C1,-1,-24%,-20%,16µM*,?
O=C(Nc1ccc2oc(-c3cccc(F)c3)nc2c1)c1ccc2ccccc2c1,nt,-9%,11%,?,?
COc1ccc2c(c1)OCC1=C2CCC2(C)C(=O)CC=C12 (stereo not drawn),-34*,?,nt,20µM*,?
Clc1ccc(-c2csc(N/N=C/c3ccco3)n2)cc1,-1,13µM*[quencher],-7%,14µM*,-4%
O=C(CSc1nc2ccccc2n1CCc1ccccc1)c1ccc(O)c(O)c1,0,25µM*[quencher],2%,?,-3%
CCOc1cc(N2CCOCC2)c(OCC)cc1NS(=O)(=O)c1ccc(Cl)s1,-45*,?,-17%,?,-11%
COc1cccc(-n2nc(C(=O)O)c3ccccc3c2=O)c1,3,-4%,-1%,-6%,-2%
COC(=O)/C(C#N)=C/c1ccc(-c2ccc(S(N)(=O)=O)cc2)o1,5,-1%,-11%,-7%,-12%
Cc1cc(C)nc(-n2nc(C)c3c2N(Cc2ccccc2C)C(=O)CC3c2ccc(Cl)cc2)n1 (stereo not drawn),nt,-8%,0%,-13%,-5%
Cc1ccc(NC(=O)C2CCCN(C(=O)c3cnn(-c4ccccc4)c3-n3cccc3)C2)cc1 (stereo not drawn),nt,-10%,-12%,-12%,-2%
O=C(Nc1ccccc1)Nc1nnc(CSCc2ccccc2Cl)s1,2,?,-20%,21%,10µM*
COc1ccc(CC(=O)c2c(O)cc(O)cc2O)cc1OC,15,?,0%,-12%,7%
CCCCC1=CC2=C(c3ccco3)C(=O)C(C)(OC(=O)c3ccc(OC)cc3)C(=O)C2=CN1Cc1ccco1 (stereo not drawn),-9,-4%[11.6 µM],?,8.9µM*!,0%[11.6 µM]
COc1ccc(NC(=O)Nc2nnc(-c3ccccc3SCc3ccccc3)s2)cc1,0,3.5µM*[quencher],-12%,-6%,?
c1ccc2c(c1)Cc1cc3cc4c(cc3nc1-2)OCO4,-10,?,nt,3.2µM*,12%
C=Cc1ccc(Cn2c(=O)n(-c3cccc(Cl)c3)c(=O)c3c4c(sc32)CN(C(C)=O)CC4)cc1,nt,6%,-18%,?,?
O=c1[nH]c2ccccc2c(O)c1O,-73*,-23%,-7%,3.2µM*,7.1µM*
CCCCC/C=C\C[C@@H](O)/C=C/C=C/C=C/[C@@H](O)CCCC(=O)O,0,0%,nt,2%,7%
Nc1ccc2nc(-c3cc(Cl)c(N)c(Cl)c3)[nH]c2c1,-1,?,?,14µM*,14%
CCc1nc2ccc(C(=O)Nc3ccc(NC(C)=O)cc3)cc2nc1CC,0,-11%,-1%,-17%,2%
CC(CN1CCOCC1)OC(=O)c1ccccc1 (stereo not drawn),6,2%,-10%,-3%,4%
Cc1ccc(C(=O)N/C(=C/c2ccco2)C(=O)O)cc1,0,-3%,-4%,-8%,2%
Cc1ccc(C2(c3ccc(C)cc3)CC2C(=O)Nc2ccc([N+](=O)[O-])cc2O)cc1 (stereo not drawn),-16,10µM*[quencher],-19%,-14%,?
O=C(O)c1ccc(-c2ccc(/C=c3/sc4nc5ccccc5n4c3=O)o2)cc1Cl,-4,nt,28µM*,nt,nt
C=CCc1cccc(/C=N/NC(=O)CCCNc2ccc(C)cc2)c1O,-7,11µM*[quencher],-19%,?,11%
SMILES,Coupling enz,Tau fluor cs,USP1-UAF1 inh,Tau fibril ThT,Tau fibril FP
CSC1=NSC2=NC(=O)/C(=C\c3coc4ccccc4c3=O)C(=N)N12,5,?,22µM*,14µM*,?
N#Cc1ccccc1Cn1c(=O)n(Cc2ccc(C(=O)NC3CCN(Cc4ccccc4)CC3)cc2)c(=O)c2ccccc21,nt,-2%,-18%,3%,-9%
O=C(Nc1cccc(Cl)c1)Nc1nccs1,0,?,-7%,0%,?
CC1(OC(=O)C2CCCC2)C(=O)C=C2C=C3CCCN3C=C2C1=O (stereo not drawn),-11,-10%[11.6 µM],nt,-16%[11.5 µM],-6%[11.6 µM]
COc1cccc(CNC(=O)c2cc(C)nc3c2c(C)nn3-c2ccc(C)cc2)c1,nt,-25%,-14%,-12%,-10%
Cc1[nH]n(-c2ccccc2)c(=O)c1N=Nc1ccc(C#N)cc1,2,nt,-2%,nt,nt
Nc1nc(N)c(S(=O)(=O)c2ccccc2)c(Nc2ccc(Br)cc2)n1,nt,?,-24%,-9%,32µM*
CC(C)c1ccc(NS(=O)(=O)c2ccc3[nH]cc(C(=O)N4CCCC4)c(=O)c3c2)cc1,nt,-19%,?,-2%,-5%
CCn1c(O)c(/C=C2\C=Nc3ccccc32)sc1=Nc1ccc(C)cc1,-1,?,-10%,-10%,9%
COc1cccc(C(=O)NC(=S)Nc2ccc3oc(=O)ccc3c2)c1,5,-9%,-14%,-10%,-6%
Cc1cc(N2CCN(C)CC2)nc2ccc(NC(=O)Nc3ccc(F)cc3)cc12,nt,?,-2%,?,?
CCC(/C=C1\Sc2ccc(OC)cc2N1CCO)=C\c1sc2ccc(OC)cc2[n+]1CCO,-15,0.4µM*[fluorescent],-5%,1.1µM*,-13%
C=CCn1c(SCC(=O)NCCOC)nc2scc(-c3ccco3)c2c1=O,-1,-17%,-8%,22µM*,16µM*
O=C(N/N=C/c1cn(Cc2ccccc2)c2ccccc12)c1ccncc1,-1,25µM*[quencher],-13%,?,14%
CN(C)c1cc(Cl)c2nonc2c1N,-30*,?,32µM*,25µM*,?
Nc1nc(C2CC2)c(Sc2sc(N)nc2C2CC2)s1,-2,?,-13%,18µM*,-8%
COc1ccc2c(c1)OC(=O)CC2c1ccccc1C (stereo not drawn),2,?,nt,?,7%[81.3 µM]
CCOc1cccc2sc(NC(=O)c3ccc(S(=O)(=O)N4CCCCC4C)cc3)nc12 (stereo not drawn),nt,-2%,-9%,16%,-22%
Cc1ccccc1C(=O)Nc1c(C(=O)Nc2cccc(F)c2)oc2ccccc12,nt,-27%,-14%,1%,?
C=CCN1CCN(C(c2ccc(OC)c(OC)c2)c2nnnn2C(C)(C)C)CC1 (stereo not drawn),-72*,-3%,-21%,-10%,-10%
